# Source: PubChem BioAssay (NCATS)
# Where “and” joins values, the source holds several entries; their conditions need not be identical. Equal entries are not always repeated. Inconclusive results are not listed. Where a call stands in place of a potency, no number is given. Calls of active or inactive are those of the source. Unless noted, calls follow the shape of the dose curve; as a rule, active = well fitted curve in the direction sought with a large enough effect; inconclusive = small, poorly fitted or top-dose-only effect, or another doubt; inactive = no such curve, though single readings can be large; an effect the other way counts as inactive or inconclusive.
# Tests used:
# [1] = molecular target: Voltage-gated inwardly rectifying potassium channel KCNH2 (Homo sapiens) (UniProt Q12809); test: qHTS Assay for Small Molecule Inhibitors of the Human hERG Channel Activity (AID 588834);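 also: lower thallium flux fluorescence means stronger hERG block; nearly all actives have a fitted effect of over 50% in size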; also: potency is read from the fitted curve at half-maximal effect
# In short: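 hERG block measured as reduced thallium-dye (FluxOR) fluorescence after stimulation buffer addition, read over 2 min. Cells were hERG-BacMam-transduced U2OS exposed to compound ~10 min […]; concentration-response fitted with Hill equation for AC50.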
# [2] = molecular target: Luciferin 4-monooxygenase (Photinus pyralis) (UniProt P08659); test: Biochemical firefly luciferase enzyme assay for NPC (AID 624030);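 also: purified P. pyralis luciferase at 10 nM with luciferin and ATP substrate; nearly all actives have a fitted effect of over 70% in size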
# In short: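 Direct inhibition of firefly luciferase enzyme (10 nM final, 50 mM Tris Acetate) assessed by luminescence within 5 minutes. Percent activity scaled between DMSO and PTC124 positive control, with concentration-effect curves classified by fit quality and response.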
# [3] = S16 Schwann cell viability assay (CellTiter-Glo assay) (AID 624031);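 also: native untransfected S16 rat Schwann cells; cellular ATP luminescence as a viability measure; nearly all actives have a fitted effect of over 70% in size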
# In short: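 Cells were seeded at 500-750 per well in phenol red-free DMEM with 10% FBS and left overnight. Compounds or DMSO were pinned in, incubation ran 24 h at 37 °C/5% CO2, then CellTiter-Glo reagent was added and luminescence measured.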
# [4] = S16 Schwann cell PMP22 intronic element firefly luciferase assay (AID 624032); also: nearly all actives have a fitted effect of over 30% in size; also: potency is read from the fitted curve at half-maximal effect
# In short: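 Luciferase reporter of PMP22 intronic-element expression in stably transfected S16 rat Schwann cells, read by ONE-Glo luminescence after 24 h compound exposure at 37 C. Activity scaled between DMSO (0%) and positive-control PTC124; concentration-effect curves quality-classified.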
# [5] = S16 Schwann cell PMP22 intronic element beta-lactamase assay (AID 624044; calls by dose curve; also: nearly all actives have a fitted effect of over 15% in size)
# In short: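 Beta-lactamase reporter under a PMP22 intronic regulatory element in stable S16 rat Schwann cells; 24 h compound exposure. 460 nm blue signal normalized between DMSO (0%) and potassium clavulanate, with 535 nm FRET tracking viability; curves classed by r2 and response.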
# [6] = molecular target: Glutaminase kidney isoform, mitochondrial (Homo sapiens) (UniProt O94925); test: qHTS for Inhibitors of Glutaminase (GLS): LOPAC Validation (AID 624146);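 also: glutamate product detected by oxidase and peroxidase coupled Amplex red fluorescence gain; nearly all actives have a fitted effect of over 60% in size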
# In short: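 Human kidney-isoform GLS in 45 mM KH2PO4 pH 8.2, 0.02% Tween-20, with compound, started with 1mM L-Glutamine (added stock). Glutamate oxidase/HRP/Amplex red coupled fluorescence read at start and after 30 min at RT.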
# [7] = qHTS of Trypanosoma Brucei Inhibitors: LOPAC Validation (AID 624147)
# In short: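 Quantitative HTS: titrated library compounds versus trypanosomal pyruvate kinase in TEA buffer (pH 7.2) containing KCl, MgCl2, BSA and Tween-20. Reactions were initiated with ADP, 130 uM final. Kinase-Glo Plus luminescence was read after 45 min at RT.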
# [8] = molecular target: Glucagon-like peptide 1 receptor (Homo sapiens) (UniProt P43220); test: qHTS of GLP-1 Receptor Agonists: LOPAC Validation (AID 624148);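 also: luminescence from a luciferase reporter switched on by cAMP; higher luminescence signal means agonism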
# In short: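 Agonism scored as increased luciferase luminescence driven by cAMP in HEK293 clones carrying GLP-1R. Cells settled 12 hours, received compound for 4-6 hr at 37 deg C, 5% CO2, and were read after 12 min detection reagent at RT.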
# [9] = qHTS of Nrf2 Activators: LOPAC Validation (AID 624149)
# In short: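 AREc32_Fluc cells, 1000/well, OPTI-MEM + 5% FBS, o/n 37 deg C 5% CO2; compound pin-transfer, 24 hr 37 deg C; Steady-Glo 30 min RT, luminescence read.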
# [10] = HTS Assay for Allosteric Antagonists of the Human D2 Dopamine Receptor: Hit Validation in HTRF (AID 624455)
# In short: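 HTRF read-out; cells stably expressing D1 receptor; hits scored for inhibition of D1-mediated response. Primary screen: calcium flux, force-coupled inducible Hek293 Trex D2 line, antagonism vs EC80 dopamine.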
# [11] = Cell Proliferation Assay against the TMD8 Cell Line (AID 651645); conditions: TMD8 DLBCL cell line proliferation/viability; at 46.1 µM (top of the series) unless noted;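 also: cells exposed to compound for 48 h before reading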
# In short: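 Viability by CellTiter-Glo after 48 h compound exposure of 500 log-phase TMD8 cells per well (RPMI, 5% FBS). Percent activity scaled between DMSO (100%) and 9.2 uM final bortezomib (0%).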
# [12] = Cell Proliferation Assay against the HBL1 Cell Line (AID 651646); conditions: HBL1 DLBCL cells; at 46.1 µM (top of the series) unless noted;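 also: cells exposed to compound for 48 h before reading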
# In short: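 CellTiter-Glo luminescence after 48 h compound exposure at 37C gives percent activity, with DMSO as 100% and 9.2 uM bortezomib final as 0%. Cells: 500 log-phase HBL1 per well, RPMI plus 5% FBS.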
# [13] = Cell Proliferation Assay against the TMD8 Cell Line (Caspase readout at 16 hrs) (AID 651712)
# In short: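 Caspase-Glo luminescence measured apoptosis after a 16 h, 37 C compound exposure of TMD8 cells (500 cells/well, 5% FBS RPMI). DMSO set 0% and bortezomib at 9.2 uM final set 100% activity.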
# Chain of Voltage-gated inwardly rectifying potassium channel KCNH2 (Homo sapiens) (Q12809 whole entry, looked up): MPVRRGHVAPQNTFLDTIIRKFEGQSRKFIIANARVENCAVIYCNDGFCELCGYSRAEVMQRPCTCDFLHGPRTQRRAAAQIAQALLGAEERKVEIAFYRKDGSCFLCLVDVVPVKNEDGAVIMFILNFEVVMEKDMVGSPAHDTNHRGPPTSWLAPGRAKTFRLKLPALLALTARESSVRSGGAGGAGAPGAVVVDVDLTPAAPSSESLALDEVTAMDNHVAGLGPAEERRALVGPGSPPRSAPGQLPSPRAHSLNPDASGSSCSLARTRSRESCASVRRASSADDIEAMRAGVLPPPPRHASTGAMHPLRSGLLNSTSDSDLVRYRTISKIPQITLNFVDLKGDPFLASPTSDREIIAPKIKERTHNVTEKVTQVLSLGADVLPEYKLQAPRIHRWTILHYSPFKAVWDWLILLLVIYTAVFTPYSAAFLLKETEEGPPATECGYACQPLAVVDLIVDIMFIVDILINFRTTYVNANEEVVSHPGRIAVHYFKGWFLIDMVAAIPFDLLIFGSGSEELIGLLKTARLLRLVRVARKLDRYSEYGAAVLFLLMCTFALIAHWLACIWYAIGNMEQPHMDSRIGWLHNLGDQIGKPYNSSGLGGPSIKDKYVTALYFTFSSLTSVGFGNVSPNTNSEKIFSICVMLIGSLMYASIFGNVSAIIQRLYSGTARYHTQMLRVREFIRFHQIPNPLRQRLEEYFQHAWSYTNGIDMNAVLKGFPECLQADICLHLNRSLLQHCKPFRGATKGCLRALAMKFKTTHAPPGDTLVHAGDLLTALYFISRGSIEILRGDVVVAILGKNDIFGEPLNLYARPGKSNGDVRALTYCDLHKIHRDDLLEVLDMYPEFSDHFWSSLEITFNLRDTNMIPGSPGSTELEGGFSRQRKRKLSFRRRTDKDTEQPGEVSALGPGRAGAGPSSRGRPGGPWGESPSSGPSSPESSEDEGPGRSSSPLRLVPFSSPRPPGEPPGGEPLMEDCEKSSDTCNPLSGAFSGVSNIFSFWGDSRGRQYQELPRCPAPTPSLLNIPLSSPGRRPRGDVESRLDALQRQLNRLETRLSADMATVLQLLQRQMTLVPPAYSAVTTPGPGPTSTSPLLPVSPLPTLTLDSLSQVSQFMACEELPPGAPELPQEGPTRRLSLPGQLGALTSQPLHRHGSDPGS
# Chain of Glutaminase kidney isoform, mitochondrial (Homo sapiens) (O94925 whole entry, looked up, canonical isoform): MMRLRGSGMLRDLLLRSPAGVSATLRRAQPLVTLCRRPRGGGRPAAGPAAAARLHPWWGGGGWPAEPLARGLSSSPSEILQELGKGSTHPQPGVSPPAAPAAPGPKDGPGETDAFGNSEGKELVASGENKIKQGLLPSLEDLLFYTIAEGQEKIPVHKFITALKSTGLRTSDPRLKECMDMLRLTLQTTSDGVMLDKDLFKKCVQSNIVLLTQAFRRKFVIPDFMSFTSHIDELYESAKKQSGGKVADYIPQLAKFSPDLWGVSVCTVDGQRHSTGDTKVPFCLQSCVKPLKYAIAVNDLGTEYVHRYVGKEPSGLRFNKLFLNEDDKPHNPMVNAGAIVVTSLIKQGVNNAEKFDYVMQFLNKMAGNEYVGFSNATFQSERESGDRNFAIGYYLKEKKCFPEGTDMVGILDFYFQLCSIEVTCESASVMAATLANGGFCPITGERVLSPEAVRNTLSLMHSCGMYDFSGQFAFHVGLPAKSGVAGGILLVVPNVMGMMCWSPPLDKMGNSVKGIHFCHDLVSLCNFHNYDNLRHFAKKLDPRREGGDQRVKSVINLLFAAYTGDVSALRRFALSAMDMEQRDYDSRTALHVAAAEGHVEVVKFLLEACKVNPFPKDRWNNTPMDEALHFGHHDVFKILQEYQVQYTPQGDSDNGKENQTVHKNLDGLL
# Chain of Glucagon-like peptide 1 receptor (Homo sapiens) (P43220 whole entry, looked up): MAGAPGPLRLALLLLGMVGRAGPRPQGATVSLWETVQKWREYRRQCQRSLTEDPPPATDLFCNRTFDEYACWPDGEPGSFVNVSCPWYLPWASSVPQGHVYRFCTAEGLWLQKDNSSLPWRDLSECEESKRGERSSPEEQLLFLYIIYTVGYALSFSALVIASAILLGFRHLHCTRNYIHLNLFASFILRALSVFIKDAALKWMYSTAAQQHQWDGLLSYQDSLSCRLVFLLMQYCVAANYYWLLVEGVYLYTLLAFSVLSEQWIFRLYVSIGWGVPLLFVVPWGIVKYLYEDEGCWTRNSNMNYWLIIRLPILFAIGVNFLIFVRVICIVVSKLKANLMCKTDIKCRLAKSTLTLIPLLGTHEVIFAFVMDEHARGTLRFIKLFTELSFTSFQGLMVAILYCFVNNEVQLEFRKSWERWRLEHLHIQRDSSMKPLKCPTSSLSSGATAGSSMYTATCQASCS
# Chain of Luciferin 4-monooxygenase (Photinus pyralis) (P08659 whole entry, looked up): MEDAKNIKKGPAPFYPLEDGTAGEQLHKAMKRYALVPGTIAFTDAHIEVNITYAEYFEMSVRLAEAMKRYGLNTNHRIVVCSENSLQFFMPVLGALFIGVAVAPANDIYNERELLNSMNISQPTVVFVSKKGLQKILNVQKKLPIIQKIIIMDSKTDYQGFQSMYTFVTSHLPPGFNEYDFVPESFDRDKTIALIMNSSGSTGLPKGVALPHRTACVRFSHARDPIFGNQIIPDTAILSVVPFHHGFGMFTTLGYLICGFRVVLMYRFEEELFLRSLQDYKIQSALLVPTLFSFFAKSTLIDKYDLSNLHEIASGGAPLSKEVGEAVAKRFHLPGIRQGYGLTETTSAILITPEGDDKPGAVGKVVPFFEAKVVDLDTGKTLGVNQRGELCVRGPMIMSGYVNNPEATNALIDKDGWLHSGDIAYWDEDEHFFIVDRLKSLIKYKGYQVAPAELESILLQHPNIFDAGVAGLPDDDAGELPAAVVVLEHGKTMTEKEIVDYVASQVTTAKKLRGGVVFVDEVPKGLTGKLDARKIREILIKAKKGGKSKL
compound,measurement,setting,value
Cc1ncc([N+](=O)[O-])n1CC(O)CCl (stereo not drawn),Potency,[1],inactive
CO/N=C(\C(=O)N[C@@H]1C(=O)N2C(C(=O)O)=C(CSc3nc(=O)c(O)nn3C)CS[C@H]12)c1csc(N)n1,Potency,[1],inactive
[O-][n+]1cccc(CO)c1,Potency,[1],inactive
same,Potency,[2],inactive
CCC(=O)Nc1ccc(O)cc1,Potency,[1],inactive
same,Potency,[2],inactive
same,Potency,[3],inactive
same,Potency,[4],inactive
CC[N+](CC)(CC)CCOc1ccc(/C=C/c2ccccc2)cc1,Potency,[1],14.1 µM (active)
same,Potency,[2],inactive
c1ccc2c(CC3=NCCN3)cccc2c1,Potency,[1],inactive
same,Potency,[2],inactive
OCC(CO)N[C@H]1C[C@](O)(CO)[C@@H](O)[C@H](O)[C@H]1O,Potency,[1],inactive
CC1=C(C/C=C(\C)CCC[C@H](C)CCC[C@H](C)CCCC(C)C)C(=O)c2ccccc2C1=O,Potency,[1],inactive
CC(=O)Oc1ccc(C2(c3ccc(OC(C)=O)cc3)C(=O)Nc3ccccc32)cc1,Potency,[1],inactive
same,Potency,[2],inactive
N[C@H](C(=O)O)c1ccc(O)cc1,Potency,[1],inactive
N[C@@H](CSSC[C@H](N)C(=O)O)C(=O)O,Potency,[1],inactive
CS(=O)(=O)c1ccc([C@@H](O)[C@@H](CF)NC(=O)C(Cl)Cl)cc1,Potency,[1],inactive
CCN(CC)C(=O)Nc1ccc(OCC(O)CNC(C)(C)C)c(C(C)=O)c1 (stereo not drawn),Potency,[1],inactive
CC(=O)Oc1c(C)c(C)c2c(c1C)CC[C@@](C)(CCC[C@H](C)CCC[C@H](C)CCCC(C)C)O2,Potency,[1],inactive
same,Potency,[2],inactive
C=CCn1c(=O)n([C@@H]2O[C@H](CO)[C@@H](O)[C@H]2O)c2nc(N)[nH]c(=O)c21,Potency,[1],inactive
CCCCCCCCCCCCCCCCCCOCC(O)CO (stereo not drawn),Potency,[1],inactive
same,Potency,[2],inactive
same,Potency,[3],inactive
CC1(C)S[C@@H]2[C@H](NC(=O)Cc3ccccc3)C(=O)N2[C@H]1C(=O)O (tested in a mixture with another compound),Potency,[1],inactive
O=c1cc(CO)occ1O,Potency,[1],inactive
same,Potency,[2],inactive
same,Potency,[3],inactive
Cc1ccc2nc(N)[nH]c(=O)c2c1Sc1ccncc1,Potency,[1],inactive
same,Potency,[2],inactive
same,Potency,[3],inactive
CC[C@@]1(c2ccccc2)NC(=O)N(C)C1=O,Potency,[1],inactive
same,Potency,[2],inactive
same,Potency,[3],inactive
same,Potency,[4],inactive
same,Potency,[5],inactive
CC(=O)CCC(=O)O,Potency,[1],inactive
same,Potency,[2],inactive
same,Potency,[3],inactive
same,Potency,[4],inactive
CC1(C)CO[C@@H](CC(=O)O)CN1,Potency,[1],inactive
same,Potency,[2],inactive
same,Potency,[3],inactive
same,Potency,[4],inactive
O=C(O)CN1C(=O)c2cccc3cccc(c23)C1=O,Potency,[1],inactive
same,Potency,[2],inactive
same,Potency,[3],inactive
same,Potency,[4],inactive
O=C(O)c1ccccn1,Potency,[1],inactive
same,Potency,[2],inactive
same,Potency,[3],inactive
same,Potency,[4],inactive
same,Potency,[5],inactive
NC1CCN(c2cccc(Cl)n2)CC1,Potency,[1],inactive
same,Potency,[2],inactive
same,Potency,[3],inactive
same,Potency,[4],inactive
same,Potency,[6],inactive
same,outcome,[7],inactive
same,outcome,[8],inactive
same,outcome,[9],inactive
same,outcome,[10],inactive
C[C@@H]1CN(c2c(F)c(F)c3c(=O)c(C(=O)O)cn(C4CC4)c3c2F)C[C@H](C)N1,Potency,[1],inactive
same,Potency,[2],inactive
same,Potency,[3],inactive
same,Potency,[4],inactive
O=C1OC(OC(=O)c2cccnc2Nc2cccc(C(F)(F)F)c2)c2ccccc21 (stereo not drawn),Potency,[1],inactive
same,Potency,[2],inactive
same,Potency,[3],inactive
same,Potency,[4],7.21 µM (active)
COc1cc(C)c(Cc2cnc(N)nc2N)cc1OC,Potency,[1],inactive
same,Potency,[2],inactive
same,Potency,[4],inactive
Cc1ncc(COP(=O)(O)O)c(C=O)c1O,Potency,[1],inactive
same,Potency,[2],inactive
same,Potency,[3],inactive
same,Potency,[4],inactive
CCN(CC)CCSC(=O)C(c1ccccc1)c1ccccc1,Potency,[1],2.51 µM (active) and 4.47 µM (active)
same,Potency,[2],inactive
same,Potency,[3],inactive
same,Potency,[4],inactive
same,Potency,[5],inactive
CCN(CC)CCNC(=O)c1cc(Cl)c(N)cc1OC,Potency,[1],inactive
same,Potency,[2],inactive
same,Potency,[3],inactive
same,Potency,[4],inactive
same,Potency,[5],inactive
same,Potency,[6],inactive
same,outcome,[7],inactive
same,outcome,[8],inactive
same,outcome,[9],inactive
same,outcome,[10],inactive
CC(C)(C)NCC(O)COc1ccc(NC(=O)NC2CCCCC2)cc1 (stereo not drawn),Potency,[1],inactive
same,Potency,[2],inactive
same,Potency,[3],inactive
same,Potency,[4],inactive
C[C@](N)(Cc1ccc(O)cc1)C(=O)O,Potency,[1],inactive
same,Potency,[2],inactive
same,Potency,[3],inactive
same,Potency,[4],inactive
same,Potency,[6],inactive
same,outcome,[7],inactive
same,outcome,[8],inactive
same,outcome,[9],inactive
same,outcome,[10],inactive
Oc1cn2c(n1)Nc1ccc(Cl)c(Cl)c1C2,Potency,[1],inactive
same,Potency,[2],inactive
same,Potency,[3],inactive
same,viability (% of control),[11],87.9%
same,"viability, percent of control",[12],58.4%
same,Potency,[13],inactive
Cn1cc[nH]c1=S,Potency,[1],inactive
same,Potency,[2],inactive
same,Potency,[3],inactive
same,Potency,[4],inactive
same,Potency,[5],inactive
